In the library only some 8.9% were active in any assay of this set; here they are far more common.
KB-V1 cytotox: kills drug-selected multidrug resistant KB-V1 cells. KB-V1 MDR cells viability, CellTiter-Glo, 72 h. Potency, µM (highest dose often 46.1 µM), usual class: cytotoxic. 3.4% of 400,000 active. AID 1347076; further: potency means the concentration at half of the fitted maximal effect; on the % scale 0 is the no-effect control and ±100 the full control effect; nearly all actives have a fitted effect of over 60% in size
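Readout: CellTiter-Glo luminescence, 10 min after addition. Cells: KB-V1 MDR subline, 72 h at 37 degrees C with compound. Analysis: corrected, normalized data fitted to concentration-effect curves.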
KB-3-1 cytotox: KB-3-1 parental cell cytotoxicity. Potency, µM (doses to about 46.1 µM), actives largely listed as cytotoxic. KB-3-1 viability, CellTiter-Glo ATP luminescence, 72 h. 1.4% of 400,000 active; further: potency means the concentration at half of the fitted maximal effect; on the % scale 0 is the no-effect control and ±100 the full control effect; nearly all actives have a fitted effect of over 60% in size
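Viability of parental KB-3-1 cells, measured by CellTiter-Glo luminescence, followed a 72 h incubation at 37 °C with pinned compounds in phenol-red-free DMEM containing 10% FBS.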
DRD3 antagonist: antagonists of human D3 dopamine receptor | P35462 | D3R cells, DiscoveRx beta-arrestin luminescence, antagonist mode; hits give low values | max response, negative = inhibition, % | 2.5% of 360,000 active; in the data active means max response below about -50%; inconclusive means no clear call, values can overlap the other calls; further: on the % scale 0 is the no-effect control and ±100 the full control effect
Target sequence (P35462 whole entry, looked up): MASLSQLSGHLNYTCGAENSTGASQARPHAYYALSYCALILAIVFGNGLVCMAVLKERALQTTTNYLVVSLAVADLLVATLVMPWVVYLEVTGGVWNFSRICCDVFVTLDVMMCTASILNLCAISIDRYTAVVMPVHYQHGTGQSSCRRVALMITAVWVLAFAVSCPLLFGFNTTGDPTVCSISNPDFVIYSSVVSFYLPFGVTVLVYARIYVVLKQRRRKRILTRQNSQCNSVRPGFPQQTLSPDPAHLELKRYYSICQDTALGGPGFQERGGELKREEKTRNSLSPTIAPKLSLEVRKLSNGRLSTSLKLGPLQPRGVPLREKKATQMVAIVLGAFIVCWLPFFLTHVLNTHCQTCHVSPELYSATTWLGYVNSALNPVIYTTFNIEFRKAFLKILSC
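Cells expressing the human receptor were seeded at 1500 cells/well, incubated overnight at 37 degrees C in 5% CO2, then exposed to library compounds with dopamine controls for 90 minutes at 37 degrees C before luminescent detection.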
SW480 rerep: DNA re-replication induction in SW480 cells; SW480 DNA re-replication, Hoechst DNA content imaging, 48 h; Potency, µM (doses to about 46.1 µM), without a hit: top-dose re-replication activation, most hits filed as activators; 1.8% of 340,000 active; further: potency means the concentration at half of the fitted maximal effect; % of control where 0% means no effect; nearly all actives have a fitted effect of over 55% in size
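Treated cells incubate 48 hr (37 C, 5% CO2), are stained 40 min with Hoechst, and nuclear fluorescence is enumerated; a rise in nuclei with high DNA signal marks re-replication.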
D3 ag: activates the human D3 dopamine receptor | max activation, % | AID 652048 | D3R DiscoveRx beta-arrestin cells, luminescence, 90 min | 0.58% of 410,000 active; in the data active means max activation above about 30%; further: 0% is about no effect
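Agonist-mode cell screen: cells plated at 1500/well and incubated overnight at 37 °C, then exposed to library compounds for 90 min at 37 °C. Detection reagent was added for 30–60 min at room temperature, and luminescence was read.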
MCF10A rerep: inducers of DNA re-replication in MCF 10A breast cells; MCF 10A DNA re-replication, Hoechst nuclear intensity, 48 h; Potency, µM (highest dose often 46.1 µM), without a hit: top-dose activity, positive = re-replication, most hits filed as activators; 2.9% of 350,000 active; AID 624296; further: potency means the concentration at half of the fitted maximal effect; % of control where 0% means no effect; nearly all actives have a fitted effect of over 50% in size
* hit, by the source's call; i = inactive; u = inconclusive; x = no result shown; ! = not active in a repeat. Unless noted, the call rests on the fitted dose curve; in most records, active means well fitted curve in the direction sought with a large enough effect; inconclusive means small, poorly fitted or top-dose-only effect, or another doubt; inactive means no such curve, though single readings can be large; an effect the other way counts as inactive or inconclusive.

SMILES	KB-V1 cytotox	KB-3-1 cytotox	DRD3 antagonist	SW480 rerep	D3 ag	MCF10A rerep
CCCCN1C(=O)NC(=O)C2(Cc3c(nc4ccccn4c3=O)N3CCc4ccccc4C32)C1=O (configuration not stated)	i	i	-12.5	-2.6%	-2.5	0.6%
CC(C)(C)N1CC(C(=O)c2ccccc2)C1c1ccccc1 (configuration not stated)	16.4µM*	i	-10.8	-1.3%	-8.7	28.6%
O=C(NC(O)C(Cl)(Cl)Cl)NC(O)C(Cl)(Cl)Cl (configuration not stated)	x	x	x	9.4%	76.7*	3.2%
COc1ccc(OC)c(CN2CCCC(C(=O)c3sccc3C)C2)c1 (configuration not stated)	u	i	-82.2*	-17.9%	-21.3	-2.1%
CCc1ccc(-c2nn(Cc3ccccc3)cc2C=O)cc1	i	i	5.7	4.61µM*	1.5	0.3%
CCCC12CN3CC(CCC)(CN(C1)C3c1ccccn1)C2=O (configuration not stated)	2.59µM*!	i	-19.0	-8.1%	-10.6	10.1%
Cc1ccsc1C(=O)C1CCCN(Cc2ccn[nH]2)C1 (configuration not stated)	i	i	-62.2*	-0.3%	-22.3	-3.3%
COc1ccc2cc1Oc1ccc(cc1)C[C@H]1c3cc(c(OC)cc3CCN1C)Oc1c(OC)c(OC)cc3c1[C@@H](C2)N(C)CC3	i	i	0.0	u	-41.6	-12.8%
CSC1=NC(C)(C)CC2(C)Nc3ccccc3N12 (configuration not stated)	i	i	15.8	-187.1%	15.6	-4.9%
COc1ccc(Cl)cc1NC(=O)CN1C(=O)CN=C(c2ccccc2)c2cc(Cl)ccc21	u	u	x	x	-11.1	x
CCN(CC)C(=O)c1ccc(NC(=O)CCn2nc(-c3ccc(Cl)cc3)c3ccccc3c2=O)cc1	i	i	x	x	1.1	x
C[C@@H]1[C@H]2Cc3ccc(O)cc3[C@]1(C)CCN2C	x	x	x	x	-14.6	x
COc1ccc(C(=O)C2CCCN(Cc3cccc(C)n3)C2)c(OC)c1 (configuration not stated)	i	i	14.1	-28.3%	-9.4	-15.9%
COC(=O)CSc1n[nH]c(=S)s1	i	i	-67.8*	0.0%	-1.5	-23.0%
CCOC(=O)c1cccc(C2=C(CNC(=O)c3ocnc3C)[C@H]3CC[C@@H](C2)N3Cc2ccccc2)c1	i	i	-1.6	x	-12.4	x
COc1ccc(NC(=O)CN2C(=O)C(C)N=C(c3ccccc3F)c3cc(Cl)ccc32)c(OC)c1 (configuration not stated)	x	x	x	x	7.3	x
O=[N+]([O-])c1ccc(-c2ccccc2)c([As](=O)(O)O)c1	i	i	u	15.8%	-1.3	23.1µM*
N#CC1=C(N)Oc2c(c(=O)sc3ccccc23)C1c1ccncc1 (configuration not stated)	i	u	9.7	13µM*	-0.9	20.6µM*
O=C(Nc1ccncc1)c1cccn(Cc2ccccc2)c1=O	5.8µM*	u	29.8	11.0%	9.1	0.0%
CC(C)c1oc(=O)cc2c1[C@@H](O)[C@H]1OC(=O)[C@@]3(C)CC[C@@H](O)[C@@]2(C)C13 (some centres not stated)	i	7.31µM*	-28.9	u	16.3	11.9%
CCCN1CCO[C@@H]2c3cc(O)ccc3OC[C@H]21	i	i	28.4	-6.1%	146.2*	-10.1%
CCC(CO)NC(=O)C1C=C2c3cccc4[nH]cc(c34)CC2N(C)C1 (configuration not stated)	i	i	-56.7*	-18.1%	15.1	-8.1%
COC(=O)C1=C(c2ccc(-c3ccccc3)c(F)c2)C[C@@H]2CC[C@H]1N2C(=O)N1CCCC1	u	18.4µM*	-2.3	-2.4%	-4.3	15.6%
CC1CCC/C=C/C2CC(O)CC2C(O)/C=C/C(=O)O1 (configuration not stated)	u	u	-8.0	0.103µM*	1.0	u
O=C1NC(=O)C(=Cc2cc(Cl)ccc2OCc2ccc(C(=O)O)cc2)C(=O)N1	i	i	-12.8	u	-7.7	0.92µM*
SMILES	KB-V1 cytotox	KB-3-1 cytotox	DRD3 antagonist	SW480 rerep	D3 ag	MCF10A rerep
COC(=O)c1c(N)n(Cc2ccc(OC)cc2)c2nc3ccccc3nc12	i	i	13.6	u	1.9	2.3%
CC(C)CCNC(=O)c1c(N)n(Cc2ccc3c(c2)OCO3)c2nc3ccccc3nc12	u	i	21.6	2.59µM*	34.9*	u
Cc1ccc(Cn2cccc(C(=O)Nc3cc(C)on3)c2=O)cc1	i	i	x	x	-11.8	x
CC(O)CN1CCN(CC(=O)[O-])CCN(CC(=O)[O-])CCN(CC(=O)[O-])CC1.[Gd+3] (configuration not stated)	x	x	x	x	3.9	x
CCN(CC)CCN=Cc1c(O)n(C2CCCCCC2)c(=O)[nH]c1=O	i	i	-0.2	-0.9%	39.3*	4.1%
Cc1ccc(Cn2cccc(C(=O)Nc3ccc4c(c3)OCCO4)c2=O)cc1	u	i	x	x	1.6	x
C[C@@]12C(=O)N(Cc3ccco3)CC(=O)N1[C@H]1c3ccccc3OC[C@@H]1[C@@H]2c1ccccc1	i	i	u	-0.5%	-5.0	-14.5%
S=C(SSC(=S)N1CCCCC1)N1CCCCC1	x	x	x	x	-21.5	x
O=C(/C=C/c1c[nH]c2ccccc12)c1c(O)n(CCc2ccccc2)c(=O)[nH]c1=O	u	i	-6.4	18.4µM*	3.2	16.4µM*
CC(C)c1oc(=O)cc2c1[C@@H](O)[C@H]1OC(=O)[C@@]3(C)C[C@@H](O)[C@@H](O)[C@@]2(C)C13 (some centres not stated)	i	8.2µM*	21.3	u	15.4	5.17µM*
CCCCCn1c(=O)c(C(=O)Nc2cnccn2)c(O)c2ccccc21	16.4µM*	u	2.1	24.6%	20.1	16.4µM*
O=C(O)c1ccc(-[n+]2c(-c3ccccc3)cc(-c3ccccc3)cc2-c2ccccc2)cc1	i	i	u	-8.4%	16.5	-5.1%
CCN(CC)c1ccc(CN2CC=C(c3ccc(F)cc3)CC2)cc1	i	i	-67.1*	-3.9%	-17.5	u
O=C(C(=O)N1CC=C(c2ccccc2)CC1)c1c[nH]c2ccccc12	u	i	-8.8	-3.2%	-7.4	u
